{"source": "PubChem BioAssay (NCATS)", "note": "“And” between values parts separate entries of the source, which are not always exact repeats. Equal values may be shown once. Results filed as inconclusive are left out. A number with no mark means an inactive call. The source made the active and inactive calls. Calls come from the whole dose curve; as a rule, active = well fitted curve in the direction sought with a large enough effect; inconclusive = small, poorly fitted or top-dose-only effect, or another doubt; inactive = no such curve, though single readings can be large; an effect the other way counts as inactive or inconclusive. Throughout, for Potency: potency is the fitted concentration of half-maximal effect. Throughout, for activity (max response): % is set by controls: 0 for no effect and ±100 for the full control effect. Throughout, for activity (max response): nearly all actives have a fitted effect of over 65% in size.", "data": [{"experiment": "Quantitative highthroughput screen to assess conditional lethalithy of P12 Ichikawa cells grown in Human Plasma-Like Medium with dialyzed fetal bovine serum (HPLM+ds) (AID 1963879); note: nearly all actives have a fitted effect of over 35% in size; note: potency is the fitted concentration of half-maximal effect", "conditions": "ATP luminescence, 48 h; Potency: viability; series mostly up to 45.8 µM", "in_short": "(§1)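 Each medium arm—HPLM with 10% dialyzed FBS, or RPMI1640 with 5 mM glucose and 10% untreated or dialyzed FBS—was screened against an 11-point, 3-fold compound titration for 48 h at 37 °C, with CellTiter-Glo luminescence as endpoint.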", "values": [{"smiles": "COc1ccc2c(c1OC)CN1CCc3cc4c(cc3C1C2)OCO4", "note": "(stereo unspecified)", "Potency": "2.64 µM (active)"}, {"smiles": "O=C(O)C(=O)c1cn(Cc2ccccc2)c2ccc(-c3ccc(OC(F)(F)F)cc3)cc12", "Potency": "inactive"}, {"smiles": "C[C@]12CCC(=O)C=C1CC[C@@H]1[C@H]3CC[C@](C)(O)[C@@]3(C)CC[C@@H]12", "Potency": "inactive"}, {"smiles": "CC(C)(O)C(=O)Nc1ccc([N+](=O)[O-])c(C(F)(F)F)c1", "Potency": "8.33 µM (active)"}]}, {"experiment": "Quantitative highthroughput screen to assess conditional lethalithy of P12 Ichikawa cells grown in RPMI1640 with dialyzed fetal bovine serum (RPMI+ds) (AID 1963880)", "conditions": "ATP luminescence, 48 h; Potency: P12-Ichikawa viability; series mostly up to 45.8 µM", "in_short": "as §1", "values": [{"smiles": "CCOC(=O)Nc1ccc(NCc2ccc(F)cc2)cc1N", "Potency": "inactive"}, {"smiles": "CC(C)[C@H]1C(=O)N[C@H](CO)Cc2c[nH]c3cccc(c23)N1C", "Potency": "0.418 µM (active)"}, {"smiles": "O=C(O)C(=O)c1cn(Cc2ccccc2)c2ccc(-c3ccc(OC(F)(F)F)cc3)cc12", "Potency": "inactive"}, {"smiles": "CC(C)(O)C(=O)Nc1ccc([N+](=O)[O-])c(C(F)(F)F)c1", "Potency": "16.6 µM (active)"}]}, {"experiment": "Quantitative highthroughput screen to assess conditional lethalithy of SEM cells grown in Human Plasma-Like Medium with dialyzed fetal bovine serum (HPLM+ds) (AID 1963882)", "conditions": "SEM B-ALL cells in HPLM+ds, CellTiter-Glo viability, 48 h; series mostly up to 45.8 µM", "in_short": "as §1", "values": [{"smiles": "CCOC(=O)Nc1ccc(NCc2ccc(F)cc2)cc1N", "Potency": "inactive"}, {"smiles": "CC(C)[C@H]1C(=O)N[C@H](CO)Cc2c[nH]c3cccc(c23)N1C", "Potency": "inactive"}, {"smiles": "COc1ccc2c(c1OC)CN1CCc3cc4c(cc3C1C2)OCO4", "note": "(stereo unspecified)", "Potency": "1.05 µM (active)"}, {"smiles": "CCCCCC[C@H]1C(=O)O[C@H](C)[C@H](NC(=O)c2cccc(NC=O)c2O)C(=O)O[C@@H](C)[C@@H]1OC(=O)CC(C)C", "Potency": "inactive"}, {"smiles": "C[C@]12CCC(=O)C=C1CC[C@@H]1[C@H]3CC[C@](C)(O)[C@@]3(C)CC[C@@H]12", "Potency": "inactive"}]}, {"experiment": "Quantitative highthroughput screen to assess conditional lethalithy of SEM cells grown in RPMI1640 with unreated serum (RPMI+s) (AID 1963883)", "conditions": "SEM B-ALL cells, CellTiter-Glo viability, 48 h; series mostly up to 45.8 µM", "in_short": "as §1", "values": [{"smiles": "CCOC(=O)Nc1ccc(NCc2ccc(F)cc2)cc1N", "Potency": "inactive"}, {"smiles": "COc1cc(C(=O)N2CC[C@@H](O)[C@@H](N)C2)cc2nc(-c3cc4ccccc4n3CC3CC3)n(C)c12", "Potency": "0.186 µM (active)"}, {"smiles": "C[C@]12CC[C@H]3[C@@H](CC[C@@]45O[C@H]4C(O)=C(C#N)C[C@]35C)[C@H]1CC[C@H]2O", "Potency": "18.7 µM (active)"}, {"smiles": "O=C(O)C(=O)c1cn(Cc2ccccc2)c2ccc(-c3ccc(OC(F)(F)F)cc3)cc12", "Potency": "inactive"}, {"smiles": "C[C@]12CCC(=O)C=C1CC[C@@H]1[C@H]3CC[C@](C)(O)[C@@]3(C)CC[C@@H]12", "Potency": "inactive"}, {"smiles": "O=S(=O)(CC1CS1)c1ccc(Oc2ccccc2)cc1", "note": "(stereo unspecified)", "Potency": "20.9 µM (active)"}, {"smiles": "O=S(=O)(F)Cc1ccccc1", "Potency": "inactive"}]}, {"experiment": "Quantitative highthroughput screen to assess conditional lethalithy of SEM cells grown in RPMI1640 with dialyzed fetal bovine serum (RPMI+ds) (AID 1963884)", "conditions": "SEM B-ALL cells, RPMI+dialyzed FBS, CellTiter-Glo viability, 48 h; series mostly up to 45.8 µM", "in_short": "as §1", "values": [{"smiles": "CCOC(=O)Nc1ccc(NCc2ccc(F)cc2)cc1N", "Potency": "inactive"}, {"smiles": "O=c1cccc2n1CC1CNC[C@H]2C1", "Potency": "inactive"}, {"smiles": "O=S(=O)(F)Cc1ccccc1", "Potency": "inactive"}]}, {"experiment": "Cellular viability qHTS for adrenocortical cancer (ACC) cell line SW-13 (AID 1963989)", "conditions": "SW-13 ACC cells viability, CellTiter-Glo, 48 h; activity (max response): hits give low values", "in_short": "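SW-13 cells in ITS-supplemented serum-free DMEM were plated overnight, then exposed for 48 h at 37C to compound titrations (up to 46 uM final). Viability was read by CellTiter-Glo luminescence; four-parameter logistic fits gave IC50 and efficacy.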", "values": [{"smiles": "Cc1ccc(-c2nc3ccc(C)cn3c2CC(=O)N(C)C)cc1", "activity (max response)": "-1.33%"}, {"smiles": "COc1cc(CC(C)N)cc2c1OCO2", "note": "(stereo unspecified)", "activity (max response)": "-21.8%"}, {"smiles": "CCC1(CC)C(=O)NC(=O)NC1=O", "activity (max response)": "-9.27%"}, {"smiles": "CCCN1CCC[C@@H]2Cc3nc(N)ncc3C[C@H]21", "activity (max response)": "3.03%"}, {"smiles": "O=C(CCCN1CCC2(CC1)C(=O)NCN2c1ccccc1)c1ccc(F)cc1", "activity (max response)": "-12.3%"}, {"smiles": "N#Cc1nn(-c2c(Cl)cc(C(F)(F)F)cc2Cl)c(N)c1S(=O)C(F)(F)F", "note": "(stereo unspecified)", "Potency": "5.8 µM (active)"}, {"smiles": "NCc1cccnc1", "activity (max response)": "4.01%"}, {"smiles": "CCOC(=O)CC(SP(=S)(OC)OC)C(=O)OCC", "note": "(stereo unspecified)", "activity (max response)": "13.7% and 6.35%"}, {"smiles": "O=[N+]([O-])c1c2ccccc2cc2ccccc12", "activity (max response)": "8.46%"}, {"smiles": "CC(C)[C@H]1C(=O)N[C@H](CO)Cc2c[nH]c3cccc(c23)N1C", "activity (max response)": "-2.75%"}, {"smiles": "Nc1ccc(Cl)cc1", "activity (max response)": "5.53%"}, {"smiles": "CCC(CC)(CNC(=O)CCCO)c1cccc(OC)c1", "activity (max response)": "8.71%"}, {"smiles": "COC[C@@H](NC(C)=O)C(=O)NCc1ccccc1", "activity (max response)": "8.1% and 13.7%"}, {"smiles": "Cc1nnc2n1-c1sc(CCC(=O)N3CCOCC3)cc1C(c1ccccc1Cl)=NC2", "activity (max response)": "5.36%"}, {"smiles": "COc1ccc(C(=O)N2CCCC2=O)cc1", "activity (max response)": "-6.45% and 13%"}, {"smiles": "COC(=O)[C@@]12OC[C@]34[C@H]([C@@H](O)[C@@H]1O)[C@@]1(C)CC(=O)C(O)=C(C)[C@@H]1C[C@H]3OC(=O)[C@H](OC(=O)/C=C(\\C)C(C)C)[C@@H]24", "Potency": "6.31 µM (active)"}, {"smiles": "O=c1cccc2n1CC1CNC[C@H]2C1", "activity (max response)": "-2.44%"}, {"smiles": "COc1cc(CCN)cc(OC)c1OC", "activity (max response)": "-7.31%"}, {"smiles": "COc1cc2c(cc1F)C(c1ccccc1Cl)=Nc1c(n[nH]c1C)N2", "activity (max response)": "-18.7%"}, {"smiles": "C[N+]1(C)[C@@H]2CC[C@H]1CC(OC(=O)C(CO)c1ccccc1)C2", "note": "(stereo partly specified)", "activity (max response)": "-4.66%"}, {"smiles": "CC[C@H](O)C(C[C@H](C)N(C)C)(c1ccccc1)c1ccccc1", "activity (max response)": "-19.9%"}, {"smiles": "CC(C)(C)C(O)C(Oc1ccc(Cl)cc1)n1cncn1", "note": "(stereo unspecified)", "activity (max response)": "-16.3%"}, {"smiles": "C[C@]12CC[C@H]3[C@@H](CC[C@@]45O[C@H]4C(O)=C(C#N)C[C@]35C)[C@H]1CC[C@H]2O", "activity (max response)": "-2%"}, {"smiles": "COc1cc(CC(C)N)c(OC)cc1Br", "note": "(stereo unspecified)", "activity (max response)": "-4.97%"}, {"smiles": "CC(=O)OC1(c2ccccc2)CCN(CCc2ccccc2)CC1", "activity (max response)": "-14.1%"}, {"smiles": "O=[N+]([O-])c1cc([As](=O)(O)O)ccc1O", "activity (max response)": "2.65%"}, {"smiles": "O=S(=O)(CC1CS1)c1ccc(Oc2ccccc2)cc1", "note": "(stereo unspecified)", "activity (max response)": "-6.36%"}, {"smiles": "CCCN1CCO[C@@H]2c3cc(O)ccc3OC[C@H]21", "activity (max response)": "7.73%"}, {"smiles": "O=S(=O)(F)Cc1ccccc1", "activity (max response)": "2.11%"}, {"smiles": "CCC(=O)O[C@@H]1C=C2CCC3C(CCC4(C)C3CC[C@@H]4OC(=O)CC)C2CC1", "note": "(stereo partly specified)", "activity (max response)": "1.7%"}, {"smiles": "CC(C)(O)C(=O)Nc1ccc([N+](=O)[O-])c(C(F)(F)F)c1", "activity (max response)": "-7.23%"}, {"smiles": "CN(C)c1cc2c(cc1Sc1nc3c(N)nccc3n1CCNCC(C)(C)C)OCO2", "Potency": "1.41 µM (active)"}, {"smiles": "C=CCN1C[C@H](C)N([C@H](c2ccc(C(=O)N(CC)CC)cc2)c2cccc(OC)c2)C[C@H]1C", "activity (max response)": "-5.15%"}]}]}
